GALK inh: inhibitors of human galactokinase; P51570; Purified GALK, Kinase-Glo residual ATP luminescence; Potency, µM (doses to about 57.5 µM), without a hit: at the top dose activity change, negative = inhibition, hits mostly inhibitors; actives 0.007% (n = 270,000); further: potency means the concentration at half of the fitted maximal effect
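Luminescence from leftover ATP (Ultra-Glo luciferase/luciferin) served as read-out after a 1 h room-temperature reaction of 5 nM GALK with 35 uM ATP and 100 uM galactose.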
USP1-UAF1 inh: inhibitors of human USP1/UAF1 deubiquitinase; Potency, µM (highest dose often 57.1 µM), without a hit: top-dose activity change, negative = inhibition, hits mostly inhibitors; actives 0.23% (n = 390,000); O94782; recombinant USP1/UAF1, Ub-Rhodamine cleavage fluorescence; further: potency means the concentration at half of the fitted maximal effect; nearly all actives have a fitted effect of over 60% in size
Target sequence (O94782 whole entry, looked up): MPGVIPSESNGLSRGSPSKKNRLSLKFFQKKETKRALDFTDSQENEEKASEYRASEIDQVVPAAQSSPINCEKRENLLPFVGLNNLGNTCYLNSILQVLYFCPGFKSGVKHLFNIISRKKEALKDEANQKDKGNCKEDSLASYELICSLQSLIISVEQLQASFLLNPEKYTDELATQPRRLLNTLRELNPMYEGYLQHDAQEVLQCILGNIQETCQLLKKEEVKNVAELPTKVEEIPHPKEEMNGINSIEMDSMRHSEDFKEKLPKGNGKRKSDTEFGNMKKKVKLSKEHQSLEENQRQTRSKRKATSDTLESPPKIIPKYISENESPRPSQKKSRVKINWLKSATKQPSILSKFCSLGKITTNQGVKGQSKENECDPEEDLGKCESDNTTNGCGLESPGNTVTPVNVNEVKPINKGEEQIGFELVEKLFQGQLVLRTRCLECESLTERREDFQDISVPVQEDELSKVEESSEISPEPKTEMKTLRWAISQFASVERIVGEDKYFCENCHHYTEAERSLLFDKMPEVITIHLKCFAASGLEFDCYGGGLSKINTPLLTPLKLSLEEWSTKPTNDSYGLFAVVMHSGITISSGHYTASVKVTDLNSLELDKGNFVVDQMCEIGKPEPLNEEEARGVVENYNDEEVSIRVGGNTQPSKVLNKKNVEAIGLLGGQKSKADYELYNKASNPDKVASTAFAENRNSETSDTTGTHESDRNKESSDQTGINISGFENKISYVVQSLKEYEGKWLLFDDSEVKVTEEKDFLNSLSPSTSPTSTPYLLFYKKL
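High-throughput fluorogenic screen: 1nM USP1/UAF1 complex, Ub-Rho substrate 150nM final, 50mM HEPES pH 7.8 with 0.5mM EDTA, 0.1 mg/ml BSA, 1mM TCEP and 0.01% Tween-20.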
Coupling enz: coupling enzyme interference in Giardia aldolase counter-screen. AID 2472. activity change, negative = inhibition, % at 58.2 µM, hits read low. coupling enzyme system counterscreen, AmpLite Red fluorescence. actives 0.67% (n = 290,000); in the data active means activity change below about -30%
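Final compound at 57.5 uM, incubated 10 min at RT with coupling enzyme reagent (glyceraldehyde-3-phosphate), then 20 min with substrate and AmpLite Red detection. Fluorescence read at 525/598 nm; tests interference with the coupling assay, not aldolase inhibition.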
Eya2 phos inh: Eya2 (human) phosphatase inhibition; O00167; recombinant Eya2, OMFP fluorescence dephosphorylation (OMFP is methylfluorescein phosphate); Potency, µM (titrated, usually from 76.9 µM), without a hit: top-dose activity, negative = inhibition, actives largely listed as inhibitors; actives 0.006% (n = 330,000); AID 488837; further: potency means the concentration at half of the fitted maximal effect
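Eya2 (0.2 uM) preincubated 10 min at ambient with compound, then OMFP substrate added at 50 uM; 10 min reaction in 50 mM HEPES pH 7.5, 50 mM NaCl, 5 uM MgCl2, 0.05% BSA, 1 mM DTT. Fluorescence read at Ex 485/Em 525 nm.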
USP2a inh: USP2a (human) protease inhibition; O75604; USP2 core, Ub-CHOP2 coupled fluorogenic reporter, 485/531; Potency, µM (doses to about 38.3 µM), without a hit: at the highest dose activity change, negative = inhibition, hits mostly inhibitors; actives 0.01% (n = 330,000);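 further: potency means the concentration at half of the fitted maximal effect; plate controls were DMSO wells for no effect and full inhibition by NEM control for full effect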
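USP2 core (10nM final) preincubated 30min RT with compound in 20mM Tris-HCl pH 8.0, 2mM CaCl2, 2mM beta-mercaptoethanol, 0.05% CHAPS; 25nM Ub-CHOP2 plus 25nM reporter substrate added, fluorescence (Ex485/Em531) read after 60min.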
PI4K2A block: blocks human PI4K2A kinase activity | purified PI4K2A, ADP-Glo luminescence, 1 h; active compounds read low | actives 0.13% (n = 420,000) | activity change, negative = inhibition, % at 76.9 µM | AID 1346378 | Q9BTU6; in the data active means activity change below about -50%; inconclusive means mostly about -30% to -49%;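 further: -100% = wells without enzyme as full effect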
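In this quantitative HTS, ADP production by PI4K2A was quantified luminescently after 1 h at ambient temperature; 100 microM adenosine served as plate-quality control.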
* marks the source's active call; other numbers are inactive results. Sampled rows, rich in hits. Any-hit rate of the full collection: about 0.71%. Unless noted, the call rests on the fitted dose curve; in most records, active means well fitted curve in the direction sought with a large enough effect; inconclusive means small, poorly fitted or top-dose-only effect, or another doubt; inactive means no such curve, though single readings can be large; an effect the other way counts as inactive or inconclusive. Unless noted, on the % scale 0 is the no-effect control and ±100 the full control effect.

What do the screens show for `O=C(O)c1cc(Cl)ccc1-c1ccc(/C=C/c2cc(C(F)(F)F)[nH]c(=O)n2)o1`?
GALK inh: -1.4%; USP1-UAF1 inh: 28.2µM*; Coupling enz: 6.3; Eya2 phos inh: inconclusive; USP2a inh: inconclusive; PI4K2A block: -6.5

Results for COc1ccc2c(c1)sc1nc(-c3ccccc3)cn12 ?
GALK inh: 5.9%; USP1-UAF1 inh: -25.0%; Coupling enz: -18.7; Eya2 phos inh: -9.2%; USP2a inh: -1.3%; PI4K2A block: -60.1*

How did CN(C(=S)Nc1ccc(Oc2ccccc2)cc1)c1ccc(O)cc1 do in these assays?
GALK inh: 0.4%; USP1-UAF1 inh: -21.3%; Coupling enz: -50.0*; Eya2 phos inh: -3.9%; USP2a inh: -7.8%; PI4K2A block: inconclusive

How did NC[C@@H]1O[C@@H](O[C@H]2[C@H](O)[C@@H](O[C@@H]3O[C@@H](CO)[C@H](O)[C@@H](N)[C@@H]3O)[C@H](N)C[C@@H]2N)[C@@H](O)[C@H](O)[C@H]1O do in these assays?
Coupling enz: 1.0

Results for O=C(OCc1ccccc1)[C@H](Cc1ccccc1)NC(=O)[C@@H]1CC=C[C@@H]2CCN(C3CCCCC3)C(=O)[C@@H]21 ?
PI4K2A block: -2.5

What do the screens show for `CCOC(=O)C1=C(C)NC(=O)CC1c1cc2c(cc1[N+](=O)[O-])OCO2` (centres undefined)?
GALK inh: -0.6%; USP1-UAF1 inh: -24.0%; Coupling enz: -53.0*; Eya2 phos inh: 14.4%; USP2a inh: 0.9%; PI4K2A block: -0.3

How did CSc1nnc(-c2ccco2)c(-c2ccco2)n1 do in these assays?
GALK inh: -3.0%; USP1-UAF1 inh: -21.5%; Coupling enz: -34.2*; Eya2 phos inh: 3.3%; USP2a inh: 0.0%; PI4K2A block: -12.9

Results for COC(=O)CCCC1=CC2=C(c3ccccc3)C(=O)C(C)(OC(=O)C3CCCC3)C(=O)C2=CN1C1CCCC1 (centres undefined) ?
GALK inh: -1.6%; USP1-UAF1 inh: -34.5%; Coupling enz: -12.1; Eya2 phos inh: 1.5%; USP2a inh: -14.5%; PI4K2A block: -3.8

What do the screens show for `Cc1cc(C)nc(NS(=O)(=O)c2ccc(Br)s2)c1`?
GALK inh: 1.8%; USP1-UAF1 inh: -21.7%; Coupling enz: -35.8*; Eya2 phos inh: -4.2%; USP2a inh: -2.1%; PI4K2A block: 0.0

What do the screens show for `COc1ccc(-c2cc(C)nc3c(-c4ccc(OC)c(OC)c4)c(C)nn23)cc1`?
USP1-UAF1 inh: -13.4%; PI4K2A block: 1.5

How did CN(C)NC(=S)Nc1ccc2nc(-c3ccccn3)c(-c3ccccn3)nc2c1 do in these assays?
GALK inh: -3.7%; USP1-UAF1 inh: -2.6%; Coupling enz: -17.2; Eya2 phos inh: -24.2%; USP2a inh: 1.4%; PI4K2A block: 1.2

What do the screens show for `CC(=O)Nc1ccc(S(=O)(=O)Nc2cc(C)on2)cc1`?
PI4K2A block: 0.0

What do the screens show for `O=C(c1ccc2c(c1)N(Cc1ccccc1F)C(=O)c1ccccc1S2)N1CCOCC1`?
GALK inh: -2.2%; USP1-UAF1 inh: -23.6%; Coupling enz: -41.9*; Eya2 phos inh: -10.0%; USP2a inh: 0.2%; PI4K2A block: 2.4

Results for COC1=CC(=O)c2ccccc2C1=O ?
USP1-UAF1 inh: 12.6µM*; Eya2 phos inh: 9.8%; USP2a inh: -0.8%; PI4K2A block: -15.8

Results for O=C1c2ccccc2C(=O)c2c1ncn2-c1ccccc1 ?
GALK inh: 1.7%; USP1-UAF1 inh: inconclusive; Coupling enz: -35.6*; Eya2 phos inh: 1.3%; USP2a inh: 4.6%; PI4K2A block: 2.7

How did Cc1ccc2nc(-c3ccccc3)cn2c1 do in these assays?
GALK inh: 20.0%; USP1-UAF1 inh: -0.2%; Coupling enz: -13.4; Eya2 phos inh: 24.3%; USP2a inh: 1.0%; PI4K2A block: -69.7*

Results for c1ccc2nc(-c3nc4ccccc4[nH]3)ccc2c1 ?
GALK inh: 7.5%; USP1-UAF1 inh: -15.1%; Coupling enz: -7.0; Eya2 phos inh: -7.0%; USP2a inh: -0.6%; PI4K2A block: -65.9*

Screens (PubChem)
